Assay outcomes as filed in PubChem BioAssay.
D3 antag: qHTS of D3 Dopamine Receptor Antagonist: qHTS; AID 652054, 2013; D(3) dopamine receptor (Homo sapiens), P35462; D3R cells, DiscoveRx beta-arrestin luminescence, antagonist mode; active compounds read low; 360,000 compounds, 2.5% hits; max response, negative = inhibition, %; in the data active means max response below about -50%; inconclusive means no clear call, values can overlap the other calls
Target sequence (P35462 whole entry, looked up): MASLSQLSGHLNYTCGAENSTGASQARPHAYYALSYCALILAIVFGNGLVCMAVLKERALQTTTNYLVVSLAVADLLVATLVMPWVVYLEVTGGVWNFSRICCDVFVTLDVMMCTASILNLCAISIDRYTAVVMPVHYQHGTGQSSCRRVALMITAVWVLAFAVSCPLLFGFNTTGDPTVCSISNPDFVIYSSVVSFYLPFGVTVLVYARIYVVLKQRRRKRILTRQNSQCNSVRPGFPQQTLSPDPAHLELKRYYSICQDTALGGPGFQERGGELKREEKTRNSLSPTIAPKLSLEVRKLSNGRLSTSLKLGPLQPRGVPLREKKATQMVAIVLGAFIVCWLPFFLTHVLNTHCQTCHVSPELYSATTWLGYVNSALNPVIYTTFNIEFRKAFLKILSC
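Cells plated overnight at 1500 cells/well, then exposed to library compounds with dopamine controls for 90 minutes at 37 degrees C. DiscoveRx reagent added for 30–60 minutes at room temperature; luminescence read, quantitative HTS format.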
D3 ag: qHTS of D3 Dopamine Receptor Agonist: qHTS; D(3) dopamine receptor (Homo sapiens), P35462; D3R DiscoveRx beta-arrestin cells, luminescence, 90 min; max activation, %; 410,000 compounds, 0.58% hits; AID 652048, 2013; in the data active means max activation above about 30%
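Cells at 1500/well, incubated overnight, then treated with pinned compounds (dopamine as control) for 90 min at 37 degrees C. DiscoveRx reagent added for 30 - 60 minutes at room temperature; luminescence read.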
uPA surface inh: qHTS for Inhibitors of Cell Surface uPA Generation; AID 540303, 2011; Potency, µM (series often up to 38.3 µM), usual class: inhibitors; 330,000 compounds, 0.31% hits; cell surface uPA generation assay, qHTS; active means well fitted inhibition curve with a large enough effect; inconclusive means small, poorly fitted or top-dose-only effect; inactive means no such curve, though single readings can be large or run the other way; tested in mouse RAW 264.7 cells; further: nearly all actives have a fitted effect of over 55% in size
RGS4 inhibitor: Inhibitors of Regulator of G Protein Signaling (RGS) 4: qHTS | Regulator of G-protein signaling 4 (Homo sapiens), P49798 | Transcreener GDP fluorescence polarization, RGS4-accelerated GTP hydrolysis | Potency, µM (doses to about 114 µM), usual class: inhibitors | 390,000 compounds, 0.039% hits | AID 504845, 2011; active means well fitted inhibition curve with a large enough effect; inconclusive means small, poorly fitted or top-dose-only effect; inactive means no such curve, though single readings can be large or run the other way; further: nearly all actives have a fitted effect of over 75% in size
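MLSMR compounds (23 nl, pin-transferred) preincubated 10 min at room temperature with a 500nM (2x) first reagent, then RGS4 at 900nM (2x) plus Transcreener GDP mix added; fluorescence polarization (620/688 nm) read before and after 90 min at 30 °C.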
Large screens that a line does not name were inactive. Rows were chosen to be rich in hits. Some 3.1% of all compounds tested hit in one or more screens of this group.

COc1ccc(OCCOCCN2CCc3ccccc3C2)cc1	D3 antag -51
Cc1ccc(Cl)cc1-n1ncc2c(N3CCN(Cc4ccccc4)CC3)ncnc21	none (no result: D3 antag, uPA surface inh)
O=C(CSc1nnc(Cc2cccs2)n1C1CCCCC1)N1CCN(C(=O)c2ccco2)CC1	D3 antag -62
CCC(=O)O[C@]1(C(=O)CCl)[C@@H](C)C[C@H]2[C@@H]3C[C@H](F)C4=CC(=O)C=C[C@]4(C)[C@@]3(F)[C@@H](O)C[C@@]21C	none (no result: D3 antag, uPA surface inh, RGS4 inhibitor)
COc1ccc(C(=O)N/N=C(\c2ccccc2)c2ccccn2)cc1	D3 antag -56.3
O=c1c2sc3ccccc3c2n(Cc2ccccc2Cl)c(=O)n1Cc1ccccc1	RGS4 inhibitor inconclusive (no result: D3 antag, uPA surface inh)
O=S(=O)(c1ccccc1)c1nc(-c2ccccc2)oc1NCc1cccnc1	none
COC(=O)NNC(=S)Nc1cc(OC)ccc1OC	D3 antag -141
COc1cccc(-c2csc(-c3c(N)c(C(=O)c4ccc5c(c4)OCO5)n4ccccc34)n2)c1	none (no result: D3 antag, uPA surface inh)
O=C(O)c1ccccc1[O-].O=C(O)c1ccccc1[O-].[Zn+2]	none (no result: D3 antag, uPA surface inh, RGS4 inhibitor)
Cc1ccc(C)c(CNc2ccc(S(=O)(=O)N3CCCCC3)cc2)c1	uPA surface inh 2.5µM
C[C@H]1C(c2ccc(F)cc2)=NN(c2ccccc2)[C@@H]1CO	D3 ag 35
O=C(Nc1cnc2ccccc2c1)N1CCOCC1	D3 antag -67
COc1ccc(OCc2nc3ccccc3n2C(C)c2ccccc2)cc1 (configuration not stated)	none (no result: D3 antag, uPA surface inh)
CCn1cc(C(=O)NCCc2ccc(Cl)cc2)c(=O)c2cc(S(=O)(=O)N3CCOCC3)ccc21	none (no result: D3 antag, uPA surface inh)
c1ccc(CCN(Cc2ccccc2)C2CCN(C3CCCC3)CC2)cc1	D3 antag -65
O=C(CC1S/C(=N/N=C/c2ccco2)NC1=O)Nc1cccc(Cl)c1Cl (configuration not stated)	D3 antag -61
CC1CC(=O)N(CC(=O)Nc2ccc(OC(F)(F)F)cc2)c2ccccc2S1 (configuration not stated)	none (no result: D3 antag, uPA surface inh)
CC(C)[C@@H](C)/C=C/[C@@H](C)[C@H]1CC[C@H]2/C(=C/C=C3\C[C@@H](O)CC[C@@H]3C)CCC[C@]12C	none (no result: D3 antag, uPA surface inh, RGS4 inhibitor)
O=[N+]([O-])c1cc(S(=O)(=O)C(F)(F)F)ccc1Sc1nc2ccccc2s1	D3 antag -94.9
Cc1cccc(C(=O)NC2(C(F)(F)F)N=C(c3ccccc3)N(Cc3ccccc3)C2=O)c1 (configuration not stated)	none (no result: D3 antag, uPA surface inh)
CCOc1ccc2[nH]c(SCC(=O)OC)c([N+](=O)[O-])c2c1	D3 antag -53
Fc1ccc(-n2cc(CNCCc3ccncc3)c(-c3ccccc3Cl)n2)cc1	none
COC1(OC)N=C(N)C2(C#N)C(c3cccc(Oc4ccccc4)c3)C12C#N (configuration not stated)	D3 antag -50
Cn1c(=O)c([N+](=O)[O-])c(Cl)c2ccccc21	D3 antag -85
CCn1c(=O)cc(OCC(=O)N2CCN(c3cccc(Cl)c3)CC2)c2ccccc21	none (no result: D3 antag, uPA surface inh)
COc1cccc(NC(=O)C(OC(=O)/C=C/c2ccc3c(c2)OCO3)c2ccccc2)c1 (configuration not stated)	D3 antag -55
CNc1ncnc2c1cnn2-c1ccc(C)c(C)c1	none (no result: D3 antag, uPA surface inh)
Cc1ccc(-c2csc(NCCn3c(-c4ccncc4)nc4ccccc43)n2)cc1	D3 ag 51
O=C(CCN1CCN(c2ccccc2)CC1)Nc1cccc(Br)c1	D3 antag -72.5
CCOc1ccccc1N1CCN(CC(=O)NC(C)c2ccccc2)CC1 (configuration not stated)	D3 antag -89.1
COc1ccc(-c2noc(CSc3nnc(-c4ccncc4)n3-c3ccccc3)n2)cc1	none (no result: D3 antag, uPA surface inh)
Cc1c(Cl)cccc1-n1ncc(C(=O)NCc2cccs2)c1C1CCN(C(=O)OC(C)(C)C)CC1	none (no result: D3 antag, uPA surface inh)
CCN(CCC(=O)Nc1ccc(Br)c(C)c1)Cc1ccccc1	D3 antag -82, RGS4 inhibitor inconclusive
O=c1c2cccnc2[nH]c(=S)n1CCCN1CCN(c2ccccc2F)CC1	D3 antag -55
Cc1ccc(OCCN2CCN(C(=O)CCC(=O)Nc3nnc(C)s3)CC2)cc1	D3 ag 37
CCCSc1nsc(NC(=O)CC)n1	none
Cc1ccc(Oc2cc([N+](=O)[O-])cc3c2C(=O)Nc2ccccc2O3)cc1	D3 ag 49
CCOC(=O)c1cccc(NC(=O)CC2C(=O)N(c3ccc(F)cc3)C(=O)N2Cc2cccc(OC)c2)c1 (configuration not stated)	none (no result: D3 antag, uPA surface inh)
COc1ccccc1NS(=O)(=O)c1cccc(-n2c(O)c(C=Nc3ccccc3C(=O)O)c3ccccc3c2=O)c1	D3 ag 62
CC(COc1ccccc1)NN (configuration not stated)	D3 ag 67.1 (no result: D3 antag, uPA surface inh, RGS4 inhibitor)
CCCCC[C@@H](C)N1C[C@@H](COCc2ccccc2)Oc2cc(N3CC[C@@H](N(C)C)C3)ccc2S1(=O)=O	none (no result: uPA surface inh, RGS4 inhibitor)
Cc1ccc(CCNC(=O)CCSCc2ccccc2Cl)cc1	none (no result: D3 antag, uPA surface inh)
